# PubChem BioAssay (NCI)
# The panel holds about 83,000 compounds, 20% with a hit somewhere; the sample as a whole holds those more often.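 Values shown are percent growth following 48 h exposure of cells in 96-well plates to a single concentration of compound; below 10 was considered active.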 Activity calls are given as the source filed them.
# Tested on: HCT-116 colon
# Test: NCI-60 one-dose screen, 48 h (100 = growth as untreated, 0 = no growth, -100 = all killed)
# Details: 10 µM unless noted
row,Structure (SMILES),growth
1,CCOc1ccc(NC(=O)c2cc(OC)c(OC)c(OC)c2)cc1,18% (inactive)
2,COc1cc(-c2cc(-c3ccc(Nc4ncnc5cc(Cl)ccc45)cc3)nc(N3CCN(C)CC3)n2)cc(OC)c1OC,64% (inactive)
3,COc1ccc(C/C(C)=C(\c2ccc(O)cc2)c2ccc(OCCN3CCCC3)cc2)cc1,93.8% (inactive)
4,COC(=O)C1=C(C)NC(C)=C(C(=O)OCC(C)C)C1c1ccccc1[N+](=O)[O-] (stereo not drawn),30.1% (inactive)
5,O=C1CC2C=CCN2C=C1NC(=O)C1CCCCC1 (stereo not drawn),94.8% (inactive)
6,COc1ccc2nc3cc(Cl)ccc3c(NCCN)c2c1,-73.2% (active)
7,COc1cccc(/C=C2\COc3ccc(O)cc3C2=O)c1,32.8% (inactive)
8,COC(c1ccc2ccccc2c1)C(C)C(F)F (stereo not drawn),87.7% (inactive)
9,COc1ccc(-c2ccc(-c3ccc(C(=N)N)cn3)s2)cc1,-20.8% (active)
10,O=C1Nc2ccc(F)cc2/C1=C\c1nc(-c2ccccc2F)n2ccccc12,44.2% (inactive)
11,CCN1C(=S)N(CC)C2C1NC(=S)N2/N=C/C=C/c1ccccc1OC (stereo not drawn),13.6% (inactive)
12,COc1ccc2c(c1)c(-c1nonc1-c1c[nH]c3ccc(Br)cc13)cn2C,31.6% (inactive)
13,N#Cc1c(-c2ccccc2)c(C#N)c2c(C#N)c(N)nn2c1N,24.2% (inactive)
14,COc1cccc(Nc2ccnc3[nH]c4ccc([N+](=O)[O-])cc4c23)c1,24.5% (inactive)
15,Clc1nn2c(Cn3cnc4c(NCc5ccccc5)ncnc43)nnc2c2ccccc12,21.9% (inactive)
16,O=C1CCC(C(=O)NN(c2ccccc2)c2ccccc2)N1 (stereo not drawn),15.5% (inactive)
17,O=C1/C(=C/c2ccccc2)CN(C(=O)c2cccnc2)C/C1=C\c1ccccc1,-87.6% (active)
18,COc1ccc(C(C)=O)cc1S(N)(=O)=O,89% (inactive)
19,O=C(CBr)CN1C(=O)c2ccccc2C1=O,102% (inactive)
20,CS(=O)(=O)Nc1cc(-c2ccc3ncnc(Nc4ccc5c(cnn5Cc5cccnc5)c4)c3c2)cnc1Cl,69.8% (inactive)

row,Structure (SMILES),growth
1,Cc1c(N2CN3C[C@H](C)N4CN(c5c(C)n(C)n(-c6ccccc6)c5=O)CN5C[C@@H](C)N(C2)C3C54)c(=O)n(-c2ccccc2)n1C (stereo partly drawn),96.9% (inactive)
2,O=C(Nc1ncc(Cc2ccccc2Cl)s1)c1cccs1,58.1% (inactive)
3,COc1ccc(Cc2nnc(Nc3nc4ccccc4s3)s2)cc1,104% (inactive)
4,CCOC(=O)Nc1nc2ccc(SCC(C)C)cc2s1,31.4% (inactive)
5,COc1cc(-c2nc3occn3c2-c2ccnc(NCCCNS(=O)(=O)c3ccccc3)n2)ccc1F,34.3% (inactive)
6,CN(C)c1ccc(/C=C2/C=C(c3ccccc3)OC2=O)cc1,100% (inactive)
7,COc1ccc(OC)c(-c2cn3nc(-c4c[nH]c5ccc(Br)cc45)sc3n2)c1,13.2% (inactive)
8,CCNCc1ccc(O)c2ncccc12,21.6% (inactive)
9,O=C(CCl)Nc1ccc2c(Nc3cc(O)ccc3Cl)ncnc2c1,-74.5% (active)
10,CCNC(=O)Oc1ccc(/C(=C(/C)Cc2ccc(OC)cc2)c2ccc(OCCN3CCCCCC3)cc2)cc1,56.3% (inactive)
11,CC(C)(C)c1cc(C=Nc2cccc(C(F)(F)F)c2)c(O)c(C(C)(C)C)c1,94.1% (inactive)
12,C(/C=C/c1ccccc1)=Nc1ccc(CCc2ccc(N=C/C=C/c3ccccc3)cc2)cc1,54.1% (inactive)
13,Cn1cc(C(=O)c2nc(-c3c[nH]c4ccc(Br)cc34)no2)c2cc(Br)ccc21,63.5% (inactive)
14,Cc1[nH]c(C(=O)Nc2ccc(C(N)=O)cc2NC(C)C)c(Cl)c1Cl,81% (inactive)
15,O=C1OCC2=C1C(c1cccc(C(F)(F)F)c1)c1cc3c(cc1N2CCO)OCO3 (stereo not drawn),21.4% (inactive)
16,COc1ccc2cc(-c3cnc4nonc4n3)ccc2c1,18.3% (inactive)
17,Cn1ncc2ccc(-c3nc(-c4ccccc4)[nH]c3-c3n[nH]c(=O)n3C3CC3)cc21,86.3% (inactive)
18,Cn1ccnc1C(=O)/C=C/c1ccc(C(=O)Nc2ccc(F)cc2)cc1,-81.5% (active)
19,O=C(CSc1nc2ccc([N+](=O)[O-])cc2[nH]1)Nc1cccc([N+](=O)[O-])c1,33.6% (inactive)

# Tested on: HCC-2998 colon
# Test: as above
# Details: 10 µM unless noted
row,Structure (SMILES),growth
1,CCOc1ccc(NC(=O)c2cc(OC)c(OC)c(OC)c2)cc1,55.5% (inactive)
2,COc1cc(-c2cc(-c3ccc(Nc4ncnc5cc(Cl)ccc45)cc3)nc(N3CCN(C)CC3)n2)cc(OC)c1OC,110% (inactive)
3,COc1ccc(C/C(C)=C(\c2ccc(O)cc2)c2ccc(OCCN3CCCC3)cc2)cc1,104% (inactive)
4,COC(=O)C1=C(C)NC(C)=C(C(=O)OCC(C)C)C1c1ccccc1[N+](=O)[O-] (stereo not drawn),83.5% (inactive)
5,O=C1CC2C=CCN2C=C1NC(=O)C1CCCCC1 (stereo not drawn),88.3% (inactive)
6,COc1ccc2nc3cc(Cl)ccc3c(NCCN)c2c1,-73.2% (active)
7,COc1cccc(/C=C2\COc3ccc(O)cc3C2=O)c1,115% (inactive)
8,COC(c1ccc2ccccc2c1)C(C)C(F)F (stereo not drawn),114% (inactive)
9,COc1ccc(-c2ccc(-c3ccc(C(=N)N)cn3)s2)cc1,81.3% (inactive)
10,O=C1Nc2ccc(F)cc2/C1=C\c1nc(-c2ccccc2F)n2ccccc12,100% (inactive)
11,CCN1C(=S)N(CC)C2C1NC(=S)N2/N=C/C=C/c1ccccc1OC (stereo not drawn),11.6% (inactive)
12,COc1ccc2c(c1)c(-c1nonc1-c1c[nH]c3ccc(Br)cc13)cn2C,38.7% (inactive)
13,N#Cc1c(-c2ccccc2)c(C#N)c2c(C#N)c(N)nn2c1N,61.4% (inactive)
14,COc1cccc(Nc2ccnc3[nH]c4ccc([N+](=O)[O-])cc4c23)c1,84.8% (inactive)
15,Clc1nn2c(Cn3cnc4c(NCc5ccccc5)ncnc43)nnc2c2ccccc12,56.1% (inactive)
16,O=C1CCC(C(=O)NN(c2ccccc2)c2ccccc2)N1 (stereo not drawn),110% (inactive)
17,O=C1/C(=C/c2ccccc2)CN(C(=O)c2cccnc2)C/C1=C\c1ccccc1,-83.5% (active)
18,COc1ccc(C(C)=O)cc1S(N)(=O)=O,98.3% (inactive)
19,O=C(CBr)CN1C(=O)c2ccccc2C1=O,98.8% (inactive)
20,CS(=O)(=O)Nc1cc(-c2ccc3ncnc(Nc4ccc5c(cnn5Cc5cccnc5)c4)c3c2)cnc1Cl,65.7% (inactive)

row,Structure (SMILES),growth
1,Cc1c(N2CN3C[C@H](C)N4CN(c5c(C)n(C)n(-c6ccccc6)c5=O)CN5C[C@@H](C)N(C2)C3C54)c(=O)n(-c2ccccc2)n1C (stereo partly drawn),106% (inactive)
2,O=C(Nc1ncc(Cc2ccccc2Cl)s1)c1cccs1,72.8% (inactive)
3,COc1ccc(Cc2nnc(Nc3nc4ccccc4s3)s2)cc1,103% (inactive)
4,CCOC(=O)Nc1nc2ccc(SCC(C)C)cc2s1,75% (inactive)
5,COc1cc(-c2nc3occn3c2-c2ccnc(NCCCNS(=O)(=O)c3ccccc3)n2)ccc1F,69.1% (inactive)
6,CN(C)c1ccc(/C=C2/C=C(c3ccccc3)OC2=O)cc1,95% (inactive)
7,COc1ccc(OC)c(-c2cn3nc(-c4c[nH]c5ccc(Br)cc45)sc3n2)c1,27.2% (inactive)
8,CCNCc1ccc(O)c2ncccc12,45.9% (inactive)
9,O=C(CCl)Nc1ccc2c(Nc3cc(O)ccc3Cl)ncnc2c1,-3.99% (active)
10,CCNC(=O)Oc1ccc(/C(=C(/C)Cc2ccc(OC)cc2)c2ccc(OCCN3CCCCCC3)cc2)cc1,63.3% (inactive)
11,CC(C)(C)c1cc(C=Nc2cccc(C(F)(F)F)c2)c(O)c(C(C)(C)C)c1,108% (inactive)
12,C(/C=C/c1ccccc1)=Nc1ccc(CCc2ccc(N=C/C=C/c3ccccc3)cc2)cc1,108% (inactive)
13,Cn1cc(C(=O)c2nc(-c3c[nH]c4ccc(Br)cc34)no2)c2cc(Br)ccc21,103% (inactive)
14,Cc1[nH]c(C(=O)Nc2ccc(C(N)=O)cc2NC(C)C)c(Cl)c1Cl,108% (inactive)
15,O=C1OCC2=C1C(c1cccc(C(F)(F)F)c1)c1cc3c(cc1N2CCO)OCO3 (stereo not drawn),69.9% (inactive)
16,COc1ccc2cc(-c3cnc4nonc4n3)ccc2c1,59.3% (inactive)
17,Cn1ncc2ccc(-c3nc(-c4ccccc4)[nH]c3-c3n[nH]c(=O)n3C3CC3)cc21,103% (inactive)
18,Cn1ccnc1C(=O)/C=C/c1ccc(C(=O)Nc2ccc(F)cc2)cc1,-0.654% (active)
19,O=C(CSc1nc2ccc([N+](=O)[O-])cc2[nH]1)Nc1cccc([N+](=O)[O-])c1,62.9% (inactive)
